According to PubChem BioAssay AID1645853 (Buhrlage Lab, Dana-Farber Cancer Institute and Novartis …, 2021):
The whole screen tested about 47,000 compounds, of which about 2,000 (4.3%) were called active. What follows is part of a selection rich in actives, with near analogues and random picks from the rest. Unmarked numbers belong to inactive results. No stated cut-off is given here; in the data, active means inhibition above about 30%; inactive means the rest.

Molecular target: Ubiquitin carboxyl-terminal hydrolase 8 (Homo sapiens) (UniProt P40818)
Sequence (P40818 whole entry, looked up): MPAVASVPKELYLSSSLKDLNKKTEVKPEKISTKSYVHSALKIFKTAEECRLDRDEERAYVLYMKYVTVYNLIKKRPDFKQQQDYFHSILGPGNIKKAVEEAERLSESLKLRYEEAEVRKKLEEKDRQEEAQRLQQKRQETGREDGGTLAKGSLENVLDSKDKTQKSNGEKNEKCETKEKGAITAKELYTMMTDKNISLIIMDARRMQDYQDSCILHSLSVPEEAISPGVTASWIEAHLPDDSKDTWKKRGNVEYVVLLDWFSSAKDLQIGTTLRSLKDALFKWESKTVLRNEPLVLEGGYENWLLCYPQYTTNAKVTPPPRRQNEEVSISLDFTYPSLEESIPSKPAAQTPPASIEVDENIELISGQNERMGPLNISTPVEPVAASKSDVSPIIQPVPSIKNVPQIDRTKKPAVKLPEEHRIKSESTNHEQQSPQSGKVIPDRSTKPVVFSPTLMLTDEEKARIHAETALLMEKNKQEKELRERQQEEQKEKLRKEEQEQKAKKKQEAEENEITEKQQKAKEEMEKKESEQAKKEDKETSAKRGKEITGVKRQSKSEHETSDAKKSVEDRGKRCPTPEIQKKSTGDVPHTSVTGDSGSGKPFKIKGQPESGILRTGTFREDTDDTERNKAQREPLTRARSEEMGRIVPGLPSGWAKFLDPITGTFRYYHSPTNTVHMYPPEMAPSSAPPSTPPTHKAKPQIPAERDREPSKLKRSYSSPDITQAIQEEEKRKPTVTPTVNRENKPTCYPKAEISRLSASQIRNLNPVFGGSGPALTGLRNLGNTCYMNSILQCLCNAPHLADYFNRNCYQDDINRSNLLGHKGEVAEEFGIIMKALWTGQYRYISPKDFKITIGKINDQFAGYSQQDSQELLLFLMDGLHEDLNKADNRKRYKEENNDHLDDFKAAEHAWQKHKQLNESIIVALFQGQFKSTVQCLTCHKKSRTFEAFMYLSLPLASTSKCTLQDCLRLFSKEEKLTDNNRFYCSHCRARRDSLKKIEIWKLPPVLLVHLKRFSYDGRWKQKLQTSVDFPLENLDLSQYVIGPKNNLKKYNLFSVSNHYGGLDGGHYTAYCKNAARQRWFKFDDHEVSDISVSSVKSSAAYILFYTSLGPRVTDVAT
Assay: inhibitors of human USP8 deubiquitinase (AID 1645853)
Conditions: purified USP8, Ub-rhodamine cleavage fluorescence, 30 min; at 20 µM; stronger effect = higher value

| Compound | inhibition |
| --- | --- |
| CCOc1ccccc1NC(=O)Nc1cc(-c2nc3ccccc3o2)ccc1OC | 21.7% |
| Cc1cc(C)cc(C(=O)N2CCN(c3nnc4ccccn34)CC2)c1 | -9.4% |
| O=C(Cn1cncn1)N1CCN(C(c2ccccc2)c2ccccc2)CC1 | -4.21% |
| O=C(O)c1cc(-c2cccc3ccccc23)n[nH]1 | -80.6% |
| O=C(O)c1ccc2c(=O)n3c(nc2c1)/C(=C/c1cccc(C(F)(F)F)c1)CC3 | 14.9% |
| Cc1c(-c2nn3c(-c4ccco4)nnc3s2)cccc1[N+](=O)[O-] | 89.2% (active) |
| COc1ccc(CC(=O)Nc2ccc3c(c2)CCC3)cc1S(=O)(=O)N1CCOCC1 | 0.366% |
| C=C1CCC2[C@](C)(CCC[C@]2(C)C(=O)OC)[C@H]1CCc1ccoc1C[N+](C)(C)Cc1ccccc1 (stereo partly specified) | 30.8% (active) |
| O=C(Nc1cccc2ccccc12)N1CCN(Cc2ccc3c(c2)OCO3)CC1 | 61.7% (active) |
| COc1ccc(-c2nc(-c3cccs3)no2)cc1OC | -15.4% |
| O=C(c1ccccc1)c1ccc(NC2CCCc3ccccc32)c([N+](=O)[O-])c1 (stereo unspecified) | -7.98% |
| O=C(NC(c1ccccc1)C1CC1)c1ccc2c(c1)S(=O)(=O)Nc1ncnn1-2 (stereo unspecified) | -8.33% |
| CSCCC(NC(=O)C1CCCC1)c1nc2ccccc2[nH]1 (stereo unspecified) | -5.64% |
| COc1ccc(-c2csc(N)n2)c(O)c1 | 3.16% |
| Cc1cc(C)cc(NC(=O)Cn2cnc(-c3nc(C)cs3)c2)c1 | -4.24% |
| COc1cccc(CNC(=O)c2nnn(CC(=O)Nc3cc(C)ccc3C)c2N)c1 | 67.9% (active) |
| Cc1ccc(CNC(=O)c2nc(-c3cn(-c4ccc(Br)cc4)nc3C)no2)o1 | 13.8% |
| COc1ccc(NC(=O)CS(=O)(=O)c2cn(CC(=O)N3CCCC3)c3ccccc23)cc1 | -8.78% |
| CCN1C(=O)c2ccccc2C(=O)[C@@]2(C)CN(C(=O)c3ccccc3)C[C@@H]12 | 15.6% |

| Compound | inhibition |
| --- | --- |
| Cc1ccc(S(=O)(=O)Oc2cccnc2)c(C)c1F | 10.5% |
| CC(CS(=O)(=O)c1ccc2c(c1)NC(=O)CCS2)C(=O)N1CCc2ccccc21 (stereo unspecified) | -14% |
| Cc1cccc(CNC(=O)CN2C(=O)C3CCCN3C(=O)c3cccc(C)c32)c1 (stereo unspecified) | 5.77% |
| c1ccc(-c2ccc(NCc3ccc4c(c3)OCO4)nn2)cc1 | 92% (active) |
| CC(C)Nc1ncnc2c1c(C(=O)N1CCCC1)c1ccccn12 | 55.5% (active) |
| Cc1ccc(-c2cn3ccn(-c4ccc(C)cc4C)c(=O)c3n2)cc1 | 43% (active) |
| CCN(C)C(=O)c1cc(-c2ccn(-c3ccccc3)n2)n2ccccc12 | -39.1% |
| N#Cc1ccc(NC(=O)COC(=O)c2ccc3ccccc3n2)cc1 | -17.7% |
| Cc1nn(CC(=O)c2cc(C)n(-c3ccc4c(c3)OCO4)c2C)c(C)c1[N+](=O)[O-] | 58.8% (active) |
| O=C(CCc1nnc2ccc(N3CCCC3)nn12)NCc1ccc(F)cc1 | 29.2% |
| O=C(Cc1csc(NC(=O)c2ccc(=O)[nH]c2)n1)NCc1ccco1 | -11.3% |
| O=C1NC2(COC3(CCN(Cc4cccnc4)CC3)C2)Nc2ccc(Cl)cc21 (stereo unspecified) | -202% |
| CC(C)=CCC(O)C1=CC(=O)c2c(O)ccc(O)c2C1=O (stereo unspecified) | -234% |
| O=C(C1CCC1)N1CCCN(c2ccc([N+](=O)[O-])cn2)CC1 | -127% |
| Cc1nn(-c2ccc(F)cc2)c(C)c1S(=O)(=O)NCc1ccc2c(c1)OCO2 | -20.2% |
| CC1(C)[C@H](Cc2cc(-c3ccccc3)on2)C[C@@H]1NC(=O)C1CC1 | -0.801% |
| Cc1ccnc(SCc2nc(-c3ccc4c(c3)ncn4C)no2)n1 | 2.93% |
| CN1CCN(c2ncc(NC(=O)c3ccc(C(F)(F)F)cc3)cn2)CC1 | -15.2% |
| Cc1oc(CNC(=O)Cc2ccc(Cl)cc2)nc1C(=O)N1CCC(C)CC1 | 0.0949% |

| Compound | inhibition |
| --- | --- |
| N#Cc1ccccc1Cn1c(=O)n(CCCC(=O)NCc2ccc(F)cc2)c(=O)c2ccccc21 | 15.6% |
| Cc1ccc2occ(CC(=O)Nc3sc4c(c3C(=O)NCc3cccnc3)CCCC4)c2c1 | 20.7% |
| Cc1cc(C)nc(-n2nc(C)c(C#N)c2NC(=O)c2cccc(Cl)c2)n1 | 2.08% |
| COc1ccc(-c2nc(-c3nnn(Cc4cccc(F)c4)c3C)no2)cc1 | 0.245% |
| CC(C)(C)c1nn(-c2ccccc2)c2[nH]c(=O)c(CNCCc3ccccc3)cc12 | 85% (active) |
| CCN1CCN(c2nc(F)c3c(c2F)S(=O)(=O)CCN3CC2CCCO2)CC1 (stereo unspecified) | 25.6% |
| CCc1ccc(C(=O)N2CCN(c3nnc4ccccn34)CC2)cc1 | -1.4% |
| Cc1ccn2cc(-c3ccc(NS(=O)(=O)c4cc(C)c(C)cc4C)cc3)nc2n1 | 21.4% |
| COC(=O)c1cc2c(ccn2C)n1CC(=O)N1CCN(Cc2ccc3c(c2)OCO3)CC1 | 22.5% |
| COc1ccc(-c2noc(CN(C3CCCCC3)S(=O)(=O)c3ccc(OC)cc3)n2)cc1 | 14% |
| O=C(O)c1c2c(nc3ccccc13)/C(=C/c1ccc(F)cc1)CCC2 | 35.2% (active) |
| O=c1[nH]c(-c2ccccn2)nc2c1CCN(Cc1cnn(-c3ccc(F)cc3)c1)C2 | -247% |
| Cc1ccc(-c2noc(-c3cccc(OCC(=O)N(C)C)c3)n2)cc1 | -30% |
| Cc1ccc(CC(=O)Nc2nnc(C3CC(=O)N(c4ccc(C)c(C)c4)C3)s2)cc1 (stereo unspecified) | 35.8% (active) |
| Cc1ccc(NCc2cc3c(C)nn(-c4ccccc4)c3[nH]c2=O)cc1C | 76.5% (active) |
| CN(C)[C@@H]1CN(S(=O)(=O)N2CCOCC2)C[C@H]1O | 11.8% |
| COc1ccc(NC(=O)CSc2ncccc2C(=O)N2CCC(Cc3ccccc3)CC2)cc1OC | -0.608% |
| CCOC(=O)c1c(NC(=O)c2ccco2)sc(Cc2ccc3c(c2)OCO3)c1C | 20.7% |
